Measurements published in publication PMC11006913.
Substitutions are numbered along the chain they refer to.

What was measured:
Assay in all cases: PBM; 200 nM protein, PBS
Details in all cases: dsDNA, one strand shown
HOXA7 [1] = molecular target: HOXA7 (Homo sapiens, UniProt P31268 116-202)
PAX4 [2] = molecular target: T1, PAX4 (Homo sapiens, UniProt O43316 9-242, R200K)
T1 sequence: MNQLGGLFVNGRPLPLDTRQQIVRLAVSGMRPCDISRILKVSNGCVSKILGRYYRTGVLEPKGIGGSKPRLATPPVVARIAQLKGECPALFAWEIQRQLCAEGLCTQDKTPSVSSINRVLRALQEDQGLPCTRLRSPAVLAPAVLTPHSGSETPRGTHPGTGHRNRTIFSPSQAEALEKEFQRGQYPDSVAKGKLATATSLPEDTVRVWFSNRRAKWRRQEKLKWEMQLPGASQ

PAX4 [3] = molecular target: T2, PAX4 (Homo sapiens, UniProt O43316 9-242)
T2 sequence: T1 sequence with K192R

MSX2 [4] = molecular target: MSX2 (Homo sapiens, UniProt P35548 130-214, R199I)
MSX2 (Homo sapiens, UniProt P35548 130-214, R199I), sequence (P35548 130-214 R199I): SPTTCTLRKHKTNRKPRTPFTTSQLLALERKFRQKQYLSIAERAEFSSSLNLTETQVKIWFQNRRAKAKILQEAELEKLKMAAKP

ALX1 [5] = molecular target: ALX1 (Homo sapiens, UniProt Q15699 118-204, L144V)
ALX1 (Homo sapiens, UniProt Q15699 118-204, L144V), sequence (Q15699 118-204 L144V): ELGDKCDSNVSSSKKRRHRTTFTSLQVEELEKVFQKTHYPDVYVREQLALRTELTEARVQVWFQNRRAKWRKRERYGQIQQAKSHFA

PAX4 [6] = molecular target: T3, PAX4 (Homo sapiens, UniProt O43316 9-242, R200Q)
T3 sequence: T1 sequence with K192Q

ALX1 [7] = molecular target: ALX1 (Homo sapiens, UniProt Q15699 118-204, L144R)
ALX1 (Homo sapiens, UniProt Q15699 118-204, L144R), sequence (Q15699 118-204 L144R): as the sequence (Q15699 118-204 L144V) above, with V27R counted along it

PAX4 [8] = molecular target: T4, PAX4 (Homo sapiens, UniProt O43316 9-242, F177V)
T4 sequence: T1 sequence with F169V, K192R

MSX2 [9] = molecular target: MSX2 (Homo sapiens, UniProt P35548 130-214)
MSX2 (Homo sapiens, UniProt P35548 130-214), sequence (P35548 130-214): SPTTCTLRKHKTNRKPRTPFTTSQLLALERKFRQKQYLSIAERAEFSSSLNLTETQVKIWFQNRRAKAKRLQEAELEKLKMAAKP

PAX4 [10] = molecular target: T5, PAX4 (Homo sapiens, UniProt O43316 9-242, F177Y)
T5 sequence: T1 sequence with F169Y, K192R

VAX1 [11] = molecular target: VAX1 (Homo sapiens, UniProt Q5SQQ9 86-172)
VAX1 (Homo sapiens, UniProt Q5SQQ9 86-172), sequence (Q5SQQ9 86-172): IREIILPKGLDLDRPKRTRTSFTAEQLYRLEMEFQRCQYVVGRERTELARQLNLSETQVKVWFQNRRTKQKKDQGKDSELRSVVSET

MSX2 [12] = molecular target: MSX2 (Homo sapiens, UniProt P35548 130-214, F161Y)
MSX2 (Homo sapiens, UniProt P35548 130-214, F161Y), sequence (P35548 130-214 F161Y): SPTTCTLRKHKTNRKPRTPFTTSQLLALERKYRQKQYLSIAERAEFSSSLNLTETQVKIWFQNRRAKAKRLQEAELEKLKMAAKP

VAX1 [13] = molecular target: VAX1 (Homo sapiens, UniProt Q5SQQ9 86-172, T142I)
VAX1 (Homo sapiens, UniProt Q5SQQ9 86-172, T142I), sequence (Q5SQQ9 86-172 T142I): as the sequence (Q5SQQ9 86-172) above, with T57I counted along it

PAX4 [14] = molecular target: T6, PAX4 (Homo sapiens, UniProt O43316 9-242, R227W)
T6 sequence: T1 sequence with K192R, R219W

HOXA7 [15] = molecular target: HOXA7 (Homo sapiens, UniProt P31268 116-202, W177C)
HOXA7 (Homo sapiens, UniProt P31268 116-202, W177C), sequence (P31268 116-202 W177C): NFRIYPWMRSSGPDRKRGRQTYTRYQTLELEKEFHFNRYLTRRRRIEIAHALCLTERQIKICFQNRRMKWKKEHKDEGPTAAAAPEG

ALX1 [16] = molecular target: ALX1 (Homo sapiens, UniProt Q15699 118-204)
ALX1 (Homo sapiens, UniProt Q15699 118-204), sequence (Q15699 118-204): as the sequence (Q15699 118-204 L144V) above, with V27L counted along it

VAX1 [17] = molecular target: VAX1 (Homo sapiens, UniProt Q5SQQ9 86-172, K157R)
VAX1 (Homo sapiens, UniProt Q5SQQ9 86-172, K157R), sequence (Q5SQQ9 86-172 K157R): as the sequence (Q5SQQ9 86-172) above, with K72R counted along it

HOXA7 (Homo sapiens, UniProt P31268 116-202), sequence (P31268 116-202): as the sequence (P31268 116-202 W177C) above, with C62W counted along it

## CCTGGTCC
HOXA7 [1]
  binding signal: 8.3 upbm affinity estimate (log intensity, higher = more binding, comparable within an allelic series)
PAX4 [2]
  binding signal: 9.07 upbm affinity estimate (log intensity, higher = more binding, comparable within an allelic series)
PAX4 [3]
  binding signal: 9.15 upbm affinity estimate (log intensity, higher = more binding, comparable within an allelic series)
MSX2 [4]
  binding signal: 9.44 upbm affinity estimate (log intensity, higher = more binding, comparable within an allelic series)
ALX1 [5]
  binding signal: 6.39 upbm affinity estimate (log intensity, higher = more binding, comparable within an allelic series)
PAX4 [6]
  binding signal: 9.31 upbm affinity estimate (log intensity, higher = more binding, comparable within an allelic series)
ALX1 [7]
  binding signal: 6.31 upbm affinity estimate (log intensity, higher = more binding, comparable within an allelic series)
PAX4 [8]
  binding signal: 9.26 upbm affinity estimate (log intensity, higher = more binding, comparable within an allelic series)
MSX2 [9]
  binding signal: 9.47 upbm affinity estimate (log intensity, higher = more binding, comparable within an allelic series)
PAX4 [10]
  binding signal: 9.15 upbm affinity estimate (log intensity, higher = more binding, comparable within an allelic series)
VAX1 [11]
  binding signal: 7.22 upbm affinity estimate (log intensity, higher = more binding, comparable within an allelic series)
MSX2 [12]
  binding signal: 9.52 upbm affinity estimate (log intensity, higher = more binding, comparable within an allelic series)
VAX1 [13]
  binding signal: 7.32 upbm affinity estimate (log intensity, higher = more binding, comparable within an allelic series)
PAX4 [14]
  binding signal: 9.31 upbm affinity estimate (log intensity, higher = more binding, comparable within an allelic series)
HOXA7 [15]
  binding signal: 8.35 upbm affinity estimate (log intensity, higher = more binding, comparable within an allelic series)
ALX1 [16]
  binding signal: 6.34 upbm affinity estimate (log intensity, higher = more binding, comparable within an allelic series)
VAX1 [17]
  binding signal: 7.26 upbm affinity estimate (log intensity, higher = more binding, comparable within an allelic series)

## ATTGATTG
HOXA7 [1]
  binding signal: 10.1 upbm affinity estimate (log intensity, higher = more binding, comparable within an allelic series)
HOXA7 [15]
  binding signal: 8.75 upbm affinity estimate (log intensity, higher = more binding, comparable within an allelic series)

## CGCGTTTC
HOXA7 [1]
  binding signal: 8.49 upbm affinity estimate (log intensity, higher = more binding, comparable within an allelic series)
HOXA7 [15]
  binding signal: 8.39 upbm affinity estimate (log intensity, higher = more binding, comparable within an allelic series)

## CTTCTAGA
HOXA7 [1]
  binding signal: 8.36 upbm affinity estimate (log intensity, higher = more binding, comparable within an allelic series)
HOXA7 [15]
  binding signal: 8.5 upbm affinity estimate (log intensity, higher = more binding, comparable within an allelic series)

## CCGCTTCG
HOXA7 [1]
  binding signal: 8.43 upbm affinity estimate (log intensity, higher = more binding, comparable within an allelic series)
HOXA7 [15]
  binding signal: 8.41 upbm affinity estimate (log intensity, higher = more binding, comparable within an allelic series)

## AAATGGGG
HOXA7 [1]
  binding signal: 9.82 upbm affinity estimate (log intensity, higher = more binding, comparable within an allelic series)
HOXA7 [15]
  binding signal: 8.64 upbm affinity estimate (log intensity, higher = more binding, comparable within an allelic series)

## AAATTACG
HOXA7 [1]
  binding signal: 10.3 upbm affinity estimate (log intensity, higher = more binding, comparable within an allelic series)
HOXA7 [15]
  binding signal: 8.82 upbm affinity estimate (log intensity, higher = more binding, comparable within an allelic series)

## ACCGCTCC
HOXA7 [1]
  binding signal: 8.61 upbm affinity estimate (log intensity, higher = more binding, comparable within an allelic series)
HOXA7 [15]
  binding signal: 8.49 upbm affinity estimate (log intensity, higher = more binding, comparable within an allelic series)

## CGCTGAAG
HOXA7 [1]
  binding signal: 8.52 upbm affinity estimate (log intensity, higher = more binding, comparable within an allelic series)
HOXA7 [15]
  binding signal: 8.44 upbm affinity estimate (log intensity, higher = more binding, comparable within an allelic series)

## CCATGCTC
HOXA7 [1]
  binding signal: 8.55 upbm affinity estimate (log intensity, higher = more binding, comparable within an allelic series)
HOXA7 [15]
  binding signal: 8.51 upbm affinity estimate (log intensity, higher = more binding, comparable within an allelic series)

## GTCAGGCA
HOXA7 [1]
  binding signal: 8.57 upbm affinity estimate (log intensity, higher = more binding, comparable within an allelic series)
HOXA7 [15]
  binding signal: 8.43 upbm affinity estimate (log intensity, higher = more binding, comparable within an allelic series)

## GGCCTGAA
HOXA7 [1]
  binding signal: 8.61 upbm affinity estimate (log intensity, higher = more binding, comparable within an allelic series)
HOXA7 [15]
  binding signal: 8.38 upbm affinity estimate (log intensity, higher = more binding, comparable within an allelic series)

## AAAATGAC
HOXA7 [1]
  binding signal: 10 upbm affinity estimate (log intensity, higher = more binding, comparable within an allelic series)
HOXA7 [15]
  binding signal: 8.89 upbm affinity estimate (log intensity, higher = more binding, comparable within an allelic series)

## GGCGGTCA
HOXA7 [1]
  binding signal: 8.58 upbm affinity estimate (log intensity, higher = more binding, comparable within an allelic series)
HOXA7 [15]
  binding signal: 8.5 upbm affinity estimate (log intensity, higher = more binding, comparable within an allelic series)

## AAGACGAG
HOXA7 [1]
  binding signal: 8.4 upbm affinity estimate (log intensity, higher = more binding, comparable within an allelic series)
HOXA7 [15]
  binding signal: 8.43 upbm affinity estimate (log intensity, higher = more binding, comparable within an allelic series)

## ACCTCGCT
HOXA7 [1]
  binding signal: 8.51 upbm affinity estimate (log intensity, higher = more binding, comparable within an allelic series)
HOXA7 [15]
  binding signal: 8.51 upbm affinity estimate (log intensity, higher = more binding, comparable within an allelic series)

## CGTCCACC
HOXA7 [1]
  binding signal: 8.57 upbm affinity estimate (log intensity, higher = more binding, comparable within an allelic series)
HOXA7 [15]
  binding signal: 8.48 upbm affinity estimate (log intensity, higher = more binding, comparable within an allelic series)

## AGGCCCAG
HOXA7 [1]
  binding signal: 8.42 upbm affinity estimate (log intensity, higher = more binding, comparable within an allelic series)
HOXA7 [15]
  binding signal: 8.28 upbm affinity estimate (log intensity, higher = more binding, comparable within an allelic series)

## CTCATTTA
HOXA7 [1]
  binding signal: 9.93 upbm affinity estimate (log intensity, higher = more binding, comparable within an allelic series)
HOXA7 [15]
  binding signal: 8.72 upbm affinity estimate (log intensity, higher = more binding, comparable within an allelic series)
